The source made the active and inactive calls. Unless noted, the rule behind the calls is not given here.
Assays:
[1] = HepG2 liver cancer cell viability effects, profiling panel, resazurin fluorescence, 24 h, PK04 Diversity Set (AID 1172); conditions: higher = more signal
[2] = basal S. cerevisiae growth modulation, no modifier, primary screen, OD600, strain BY4716, 24 h, basal condition (AID 1173); conditions: OD600, 24 h, higher = more signal, called active from +8 up or from −8 down
[3] = MM1S myeloma cell viability, profiling panel, resazurin fluorescence, basal, 24 h, PK04 Diversity Set (AID 1174); conditions: higher = more signal, called active from +8 up or from −8 down;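 note: MM1S multiple myeloma cell line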
[4] = target: Dihydroorotate dehydrogenase (quinone), mitochondrial (Plasmodium falciparum (isolate 3D7)) (UniProt Q08210); assay: PfDHODH enzyme inhibitors, primary screen, biochemical, C-terminal His tag, absorbance 600 nm (AID 1175); conditions: DCIP absorbance 600 nm, higher = more signal, called active from +8 up or from −8 down;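 note: recombinant parasite enzyme with a five histidine tag at its C terminus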
Sequence of Dihydroorotate dehydrogenase (quinone), mitochondrial (Plasmodium falciparum (isolate 3D7)) (Q08210 whole entry, looked up): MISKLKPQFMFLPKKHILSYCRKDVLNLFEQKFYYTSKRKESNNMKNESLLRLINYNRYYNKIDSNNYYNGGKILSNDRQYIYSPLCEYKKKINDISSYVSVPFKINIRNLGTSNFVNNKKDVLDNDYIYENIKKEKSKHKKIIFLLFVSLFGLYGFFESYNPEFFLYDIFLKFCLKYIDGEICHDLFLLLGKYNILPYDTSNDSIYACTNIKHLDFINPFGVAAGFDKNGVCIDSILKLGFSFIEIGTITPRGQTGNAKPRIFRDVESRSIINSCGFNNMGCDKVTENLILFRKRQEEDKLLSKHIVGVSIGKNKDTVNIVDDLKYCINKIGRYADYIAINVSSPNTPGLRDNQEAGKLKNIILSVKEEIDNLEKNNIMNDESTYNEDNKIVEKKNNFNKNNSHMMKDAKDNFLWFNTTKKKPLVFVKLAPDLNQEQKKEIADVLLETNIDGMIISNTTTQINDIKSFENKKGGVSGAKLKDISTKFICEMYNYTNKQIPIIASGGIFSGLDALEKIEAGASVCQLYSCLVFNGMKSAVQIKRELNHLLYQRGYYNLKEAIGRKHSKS

[5] = P. aeruginosa biofilm formation inhibitors, primary screen, strain PAO1, LB-PBS medium, absorbance 600 nm (AID 1176); conditions: P. aeruginosa PAO1 growth/biofilm, A600, 12 h; higher = more signal
[6] = S. cerevisiae RM11-1a growth modifiers, primary screen, strain RM11-1a, OD600, basal, 24 h (AID 1177); conditions: OD600, 24 h, higher = more signal, called active from +8 up or from −8 down;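 note: cultures grown under basal conditions with no added stressor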
[7] = E. coli acrAB mutant growth effects, primary screen, E. coli filamentation inducers, strain DRC39, OD650, 24 h (AID 1178); conditions: higher = more signal, called active from +8 up or from −8 down;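 note: growth measured as culture turbidity by optical density at 650 nm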
[8] = E. coli acrAB mutant growth effects, primary screen, E. coli filamentation inducers, strain DRC39, OD650, 48 h (AID 1179);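 note: screen aims at cell division blockers that make cells filament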; conditions: E. coli DRC39 delta-acrAB growth, higher = more signal, called active from +8 up or from −8 down
[9] = RPMI8226 myeloma cell viability, profiling panel, resazurin fluorescence, basal, 24 h, PK04 Diversity Set (AID 1180); conditions: higher = more signal;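 note: RPMI8826 multiple myeloma cell line at 5000 cells per well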
[10] = target: E3 ubiquitin-protein ligase XIAP (Homo sapiens) (UniProt P98170); assay: XIAP binders, primary screen, biophysical, small-molecule microarray, fluorescence 635 nm (AID 1181); conditions: small-molecule microarray binding, higher = more signal;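 note: score merges 667 nm emission and signal to noise over triplicate slides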
Sequence of E3 ubiquitin-protein ligase XIAP (Homo sapiens) (P98170 whole entry, looked up): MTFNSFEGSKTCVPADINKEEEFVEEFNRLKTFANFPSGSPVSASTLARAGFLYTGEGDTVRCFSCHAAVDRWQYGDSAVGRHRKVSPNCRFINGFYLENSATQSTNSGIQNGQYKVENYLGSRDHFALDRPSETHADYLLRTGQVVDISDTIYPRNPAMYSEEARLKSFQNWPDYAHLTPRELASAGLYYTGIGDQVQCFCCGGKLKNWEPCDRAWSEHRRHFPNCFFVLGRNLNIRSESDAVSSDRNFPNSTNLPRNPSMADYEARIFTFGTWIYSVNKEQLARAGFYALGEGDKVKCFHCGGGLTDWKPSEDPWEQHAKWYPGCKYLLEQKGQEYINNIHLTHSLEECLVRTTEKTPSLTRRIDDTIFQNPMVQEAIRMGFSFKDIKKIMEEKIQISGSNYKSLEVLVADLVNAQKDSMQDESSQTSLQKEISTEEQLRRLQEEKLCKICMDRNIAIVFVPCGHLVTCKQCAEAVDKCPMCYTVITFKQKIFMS

[11] = test system: XIP peptide (Xip251-270) binding; assay: small-molecule binders of XIP peptide, primary screen, biochemical, small-molecule microarray, fluorescence 635/667 nm, 0.1 µg/mL protein (AID 1182); conditions: fluorescent protein binding, 635 nm, higher = more signal, called active from +8 up or from −8 down
[12] = test system: XIP peptide (Xip251-270); assay: small-molecule binders of XIP peptide, primary screen, biochemical, small-molecule microarray, fluorescence 635/667 nm, 0.5 µg/mL protein (AID 1183); conditions: small-molecule microarray binding, fluorescence 635 nm; higher = more signal
[13] = Plasmodium falciparum growth inhibition, primary screen, strain 3D7, DAPI fluorescence, 100 nL (AID 1184);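 note: parasites grown inside human red blood cells in medium with human serum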; conditions: P. falciparum 3D7 growth, 3 d, higher = more signal
[14] = target: Homeobox protein Hox-A13 (Mus musculus) (UniProt Q62424); assay: inhibitors of HoxA13-DNA binding, primary screen, biochemical, fluorescence polarization, labeled oligonucleotide (AID 1185); conditions: 15 min, higher = more signal, called active from +8 up or from −8 down
Sequence of Homeobox protein Hox-A13 (Mus musculus) (Q62424 whole entry, looked up): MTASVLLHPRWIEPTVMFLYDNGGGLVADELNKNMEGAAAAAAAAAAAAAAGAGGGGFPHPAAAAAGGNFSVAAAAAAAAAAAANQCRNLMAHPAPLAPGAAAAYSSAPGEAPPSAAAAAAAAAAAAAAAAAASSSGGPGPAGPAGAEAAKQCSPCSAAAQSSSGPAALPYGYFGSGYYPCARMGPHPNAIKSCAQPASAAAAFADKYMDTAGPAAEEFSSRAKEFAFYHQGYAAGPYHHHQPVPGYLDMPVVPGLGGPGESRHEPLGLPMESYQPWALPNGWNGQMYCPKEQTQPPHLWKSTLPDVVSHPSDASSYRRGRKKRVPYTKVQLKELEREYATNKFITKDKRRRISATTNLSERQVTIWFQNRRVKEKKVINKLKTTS

[15] = inhibitors of hydroxyurea-induced Chk1 phosphorylation, primary screen, imaging, HeLa, phospho-Chk1 antibody, percent positive cells (AID 1186); conditions: hydroxyurea-induced phospho-Chk1 immunofluorescence imaging, higher = more signal
[16] = inhibitors of hydroxyurea-induced Chk1 phosphorylation, primary screen, imaging, HeLa, phospho-Chk1 nuclear intensity (AID 1187); conditions: hydroxyurea-induced phospho-Chk1 immunofluorescence imaging, higher = more signal

| SMILES | z-score [1] | z-score [2] | z-score [3] | composite z-score [4] | z-score [5] | z-score [6] | z-score [7] | z-score [8] | z-score [9] | composite z-score [10] | composite z-score [11] | composite z-score [12] | z-score [13] | z-score [14] | z-score [15] | z-score [16] |
| --- | --- | --- | --- | --- | --- | --- | --- | --- | --- | --- | --- | --- | --- | --- | --- | --- |
| COCCOC(=O)N1C(=O)[C@@]2(c3cc(C#CCCO)ccc31)[C@H](c1ccc(OCCO)cc1)N1[C@H](c3ccccc3)[C@H](c3ccccc3)OC(=O)[C@H]1[C@@H]2C(=O)Nc1nc2ccccc2s1 | 0.32 | 1.9 (inactive) | -0.344 (inactive) | -0.719 (inactive) | 1.56 (inactive) | 2.38 (inactive) | -0.0627 (inactive) | 0.0759 (inactive) | -0.687 | -0.124 | 0.514 (inactive) | 0.509 | 0.335 | 0.838 (inactive) | -0.0639 (inactive) | -0.355 (inactive) |
| Cn1cccc1C(O)C1C=CC2C(=O)N(c3ccccc3)C(=O)C2N1Nc1ccccc1 (centres undefined) | -0.194 | 0.917 (inactive) | -0.251 (inactive) | 0.0729 (inactive) | 0.571 (inactive) | -0.529 (inactive) | 0.312 (inactive) | 0.881 (inactive) | 0.0611 | -0.0773 | 0.622 (inactive) | 0.801 | -0.255 | -4.04 (inactive) | 0.121 (inactive) | -0.436 (inactive) |
| COC(=O)[C@@]1(Cc2ccc(OC)cc2)[C@H]2c3cc(C(=O)N4CCCC4)n(CCc4c[nH]c5ccc(OC)cc45)c3C[C@H]2CN1C(=O)c1ccccc1 | -1.23 | 1.26 (inactive) | -3.31 (inactive) | -0.112 (inactive) | 1.54 (inactive) | 0.708 (inactive) | -0.456 (inactive) | -0.0765 (inactive) | -3.35 | 0.123 | 0.203 (inactive) | 0.0718 | -1.71 | -2.82 (inactive) | 0.513 (inactive) | 0.399 (inactive) |
| COc1cccc(C)c1NC(=O)O[C@H]1[C@H](OC(=O)Nc2ccc3c(c2)OCO3)[C@@H](OC(=O)Nc2ccc3c(c2)OCO3)[C@@H](OC)O[C@@H]1CO | -0.808 | 1.21 (inactive) | -1.06 (inactive) | -0.191 (inactive) | 3.29 (inactive) | 2.4 (inactive) | 1.5 (inactive) | -0.1 (inactive) | -0.939 | 0.196 | 0.519 (inactive) | -0.0963 | -2.44 | -10.8 (active) | -0.088 (inactive) | -0.224 (inactive) |

From PubChem BioAssay
